Reference: PubChem BioAssay (NCI)
This is part of a sample that, as a whole, favours compounds with a hit. Of some 83,000 tested, about 20% had one in any assay.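 Each cell line was grown in a 96-well plate and treated with one concentration of compound for 48 hours. Values below 10 were considered active.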 Values without a mark were called inactive.

Test system: UACC-62 melanoma
Experiment: NCI-60 one-dose screen, 48 h (100 = growth as untreated, 0 = no growth, -100 = all killed)
Details: 10 µM unless noted

Going from `S=c1nc(-c2ccccn2)c(-c2ccccn2)n[nH]1` to `Nc1ncnc(Nc2ccccc2)n1`, the growth falls from 116% to 115%.

First: O=C(O)c1ccc(OCc2ccccc2)cc1
Second: Oc1ccc(N=Cc2ccc(OCc3ccccc3)cc2)cc1
The growth of the first is higher: 95.6% for the first, 88.6% for the second.

First: CCC(=O)Oc1c(C)cc(O)c2ccccc12
Second: O=C(O)c1c[nH]c2ccccc2c1=O
The growth of the first is lower: 67.3% for the first, 101% for the second.

Going from `Cc1nc(O)cc(=O)[nH]1` to `CSc1nc2[nH]ncc2c(=O)[nH]1`, the growth falls from 113% to 107%.

First: CC(=O)NNC(=S)/N=C\C(C(=O)c1ccccc1)=C(/O)c1ccccc1
Second: CC(=O)c1cccc(NS(=O)(=O)c2ccc(C)cc2)c1
The growth of the first is higher: 101% for the first, 84.4% for the second.

First: OCC(O)COc1ccc(Cl)cc1Cl (configuration not stated)
Second: Nc1nc(Cl)cc(Cl)n1
The growth of the first is lower: 96.6% for the first, 107% for the second.

Going from `ClCc1cccc2c(CCl)cccc12` to `c1ccc2[nH]c(Cc3nc4ccccc4[nH]3)nc2c1`, the growth rises from 64% to 105%.

Going from `COc1c(CNC(=O)CCl)cc2[nH]c(C)cc2c1CNC(=O)CCl` to `Cc1cc(CC(=O)NCCO)n(CCO)c(=O)c1`, the growth rises from 30.6% to 105%.

First: CC(=O)Nc1ccc(/C=C2\SC(=S)N(/C=C(\C(C)=O)C(N)=O)C2=O)cc1
Second: CC(=O)Nc1ccc(O)c(C)c1
The growth of the first is lower: 87.6% for the first, 104% for the second.

Going from `CC(CO)(CO)C(=O)O` to `NC(=O)OCCO`, the growth falls from 103% to 100%.

Going from `COC(=O)c1ccc([N+](=O)[O-])c(C)c1` to `CC(=O)c1cccc(O)c1`, the growth rises from 107% to 109%.

First: CC(C)c1ncc([N+](=O)[O-])n1C
Second: Nc1ncc([N+](=O)[O-])cn1
The growth of the first is higher: 107% for the first, 98.9% for the second.

Compared with `Clc1ccc(-c2noc(/C=C\c3ccccc3)n2)cc1`, `Cc1ccc2nc(-c3ccc(N=Cc4ccccc4O)cc3)sc2c1` is lower in growth: 100% for the first, 84.7% for the second.

First: OC1Cc2ccccc2C1
Second: O=C(CCCl)OCCOc1ccccc1
The growth of the first is lower: 95.6% for the first, 108% for the second.

Compared with `CCCCNC(=O)c1ccc(OCC)cc1`, `COc1cc(C(=O)N2CCN(c3ccccc3)CC2)c2ccccc2n1` is lower in growth: 98.2% for the first, 32.6% for the second.

Going from `CCC1CCC(C)NC1` (configuration not stated) to `CC(C)(N)CO[C@H]1C[C@H]2CC[C@@]1(C)C2(C)C`, the growth rises from 99.3% to 101%.

First: NNc1ncnc2nc[nH]c12
Second: NNC(=O)N/N=C1\C(=O)N(c2nccs2)C(=O)C(=O)C1c1nc2ccccc2s1 (configuration not stated)
The growth of the first is lower: 18.7% for the first, 90.5% for the second.

Going from `FC(F)(F)c1cc(NC2=NCCN=C(Nc3cc(C(F)(F)F)cc(C(F)(F)F)c3)SS2)cc(C(F)(F)F)c1` to `O=c1n(CC2CO2)c(=O)n(CC2CO2)n1CC1CO1` (configuration not stated), the growth rises from 35.6% to 54.1%.

`CC1(C)CCC(C)(C)NC(=S)N1` gave a growth of 105%.
